Assay results: PubChem BioAssay (NCATS)
Results filed as inconclusive are left out. Active and inactive are the calls of the source. Unless noted, calls follow the shape of the dose curve; as a rule, active = well fitted curve in the direction sought with a large enough effect; inconclusive = small, poorly fitted or top-dose-only effect, or another doubt; inactive = no such curve, though single readings can be large; an effect the other way counts as inactive or inconclusive.

Experiments:
[1] = biological target: Glucocorticoid receptor (Homo sapiens) (UniProt P04150); assay: GR-GFP Redistribution (AID 450;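 active = compounds whose dose series gives a full or clear partial fitted curve of increased nuclear translocation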; also: potency is read from the fitted curve at half-maximal effect); conditions: U2OS GR-GFP nuclear translocation, laser cytometry, 2 h
[2] = biological target: Mitogen-activated protein kinase 10 (Mus musculus) (UniProt Q61831); assay: JNK3 AlphaScreen Assay (AID 530; active = well fitted curve in either direction with a large enough effect, not every such curve was filed as active;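 also: kinase came from lysate of stimulated human HepG2 cells; signal reports phosphorylation of biotinylated GST-cJun 1-79 at Ser73 with 10 µM ATP; % is scaled to controls: 0 for no effect and ±100 for the full control effect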)
Outline: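 Kinase buffer: 20 mM Tris-HCl pH 7.6, 10 mM MgCl2, 1 mM DTT, 0.1 mM Na3VO4, 0.01% Tween-20; ATP 10 uM. Substrate biotin-GST-cJun(1-79), enzyme from activated HepG2 lysates. Detection by Ser73 phospho-antibody AlphaScreen.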

[3] = biological target: Cytochrome P450 3A4 (Homo sapiens) (UniProt P08684); assay: qHTS Assay for Inhibitors and Substrates of Cytochrome P450 3A4 (AID 884); also: potency is read from the fitted curve at half-maximal effect; nearly all actives have a fitted effect of over 50% in size
Chain of Cytochrome P450 3A4 (Homo sapiens) (P08684 whole entry, looked up): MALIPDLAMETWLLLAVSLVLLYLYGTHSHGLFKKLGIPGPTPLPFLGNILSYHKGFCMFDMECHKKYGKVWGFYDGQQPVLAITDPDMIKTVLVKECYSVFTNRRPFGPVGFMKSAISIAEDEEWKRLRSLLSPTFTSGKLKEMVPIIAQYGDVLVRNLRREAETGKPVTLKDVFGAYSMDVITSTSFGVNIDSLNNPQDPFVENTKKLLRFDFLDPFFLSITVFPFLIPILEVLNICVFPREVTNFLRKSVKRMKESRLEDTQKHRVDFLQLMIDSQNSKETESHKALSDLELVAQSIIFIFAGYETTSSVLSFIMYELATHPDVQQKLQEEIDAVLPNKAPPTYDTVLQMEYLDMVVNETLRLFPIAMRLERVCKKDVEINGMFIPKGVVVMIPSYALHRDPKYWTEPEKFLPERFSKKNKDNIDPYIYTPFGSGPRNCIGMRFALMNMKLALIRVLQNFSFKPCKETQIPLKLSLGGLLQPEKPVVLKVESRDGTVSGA
Outline: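 Luminescent readout of luciferin produced by CYP3A4 (20 nM) dealkylation of Luciferin-PPXE, 25 uM (its KM). NADPH-driven reaction ran 60 min at RT after 10 min compound preincubation; data scaled to 57 uM ketoconazole as 100% inhibition.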

[4] = biological target: Cytochrome P450 3A4 (Homo sapiens) (UniProt P08684); assay: qHTS Assay for Activators of Cytochrome P450 3A4 (AID 885); also: nearly all actives have a fitted effect of over 65% in size
Outline: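 CYP3A4 activity: Luciferin-PPXE O-dealkylation, 25uM substrate, 200mM KPO4, RT throughout. Read-out is luciferase luminescence; higher values reflect activation.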

[5] = biological target: Ubiquitin carboxyl-terminal hydrolase 1 (Homo sapiens) (UniProt O94782); assay: Inhibitors of USP1/UAF1: Pilot qHTS (AID 504865); also: nearly all actives have a fitted effect of over 35% in size; also: potency is read from the fitted curve at half-maximal effect;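 as to activity change, negative = inhibition: rhodamine fluorescence freed from ubiquitin-rhodamine substrate followed over time; top concentration of the series differs between compounds; % is scaled to controls: 0 for no effect and ±100 for the full control effect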
Chain of Ubiquitin carboxyl-terminal hydrolase 1 (Homo sapiens) (O94782 whole entry, looked up): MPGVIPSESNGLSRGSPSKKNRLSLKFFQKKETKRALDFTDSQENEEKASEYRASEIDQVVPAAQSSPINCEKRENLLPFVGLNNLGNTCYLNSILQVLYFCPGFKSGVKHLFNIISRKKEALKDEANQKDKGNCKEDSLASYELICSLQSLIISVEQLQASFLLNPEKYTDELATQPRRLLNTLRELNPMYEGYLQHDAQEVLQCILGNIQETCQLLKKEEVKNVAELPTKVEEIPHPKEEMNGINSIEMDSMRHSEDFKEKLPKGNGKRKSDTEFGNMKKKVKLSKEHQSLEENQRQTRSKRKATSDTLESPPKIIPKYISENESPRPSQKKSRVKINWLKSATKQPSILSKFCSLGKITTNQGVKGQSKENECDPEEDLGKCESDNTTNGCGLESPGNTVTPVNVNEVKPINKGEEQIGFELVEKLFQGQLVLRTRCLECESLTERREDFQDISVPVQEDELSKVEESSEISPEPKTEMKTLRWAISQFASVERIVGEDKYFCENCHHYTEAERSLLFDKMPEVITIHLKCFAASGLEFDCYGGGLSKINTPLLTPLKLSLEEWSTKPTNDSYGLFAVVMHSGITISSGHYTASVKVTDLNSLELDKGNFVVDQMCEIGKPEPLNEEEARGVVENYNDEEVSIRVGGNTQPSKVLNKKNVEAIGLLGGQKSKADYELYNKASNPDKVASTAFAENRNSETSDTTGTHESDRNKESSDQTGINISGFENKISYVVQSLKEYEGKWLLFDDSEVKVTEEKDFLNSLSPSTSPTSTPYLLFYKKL
Outline: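 Deubiquitinase activity followed as kinetic rhodamine fluorescence release from 150 nM Ub-Rho. 1 nM USP1/UAF1 with compound, after 15 min room-temperature preincubation, in HEPES pH 7.8 buffer containing TCEP, EDTA, BSA and Tween-20.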

[6] = biological target: DNA dC->dU-editing enzyme APOBEC-3G (Homo sapiens) (UniProt Q9HC16); assay: qHTS for inhibitors of Vif-A3G interactions: Validation (AID 588379); also: 0% is about no effect
Chain of DNA dC->dU-editing enzyme APOBEC-3G (Homo sapiens) (Q9HC16 whole entry, looked up): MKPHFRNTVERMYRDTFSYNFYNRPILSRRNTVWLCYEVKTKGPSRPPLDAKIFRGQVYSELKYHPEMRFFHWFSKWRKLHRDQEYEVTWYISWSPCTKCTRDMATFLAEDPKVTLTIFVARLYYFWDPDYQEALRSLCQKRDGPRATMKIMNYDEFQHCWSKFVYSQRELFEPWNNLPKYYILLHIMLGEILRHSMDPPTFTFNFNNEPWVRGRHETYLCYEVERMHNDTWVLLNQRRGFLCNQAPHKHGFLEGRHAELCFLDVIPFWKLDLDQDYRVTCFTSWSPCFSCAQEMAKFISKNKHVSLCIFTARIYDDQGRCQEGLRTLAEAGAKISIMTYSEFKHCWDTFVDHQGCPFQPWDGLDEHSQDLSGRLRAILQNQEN
Outline: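 Yellow fluorescence (Ex 488, Em 500-530) of Vif-coexpressing HeLa A3G-eYFP cells, scanned by Acumen cytometer, reports blocked A3G degradation. Cells plated at 700/well overnight at 37 deg C before compound addition, then a further overnight compound incubation at 37 deg C.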

[7] = test system: Zika virus NS2B-NS3 protease; assay: Primary screen GU AMC qHTS for Zika virus inhibitors (AID 1347154);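 also: 0% = no-inhibitor control and -100% = no-enzyme control; nearly all actives have a fitted effect of over 70% in size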
Outline: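 Fluorogenic AMC-substrate cleavage by noncovalent NS2B-NS3 protease complex (25 nM, pH 8.0 Tris buffer with Tween 20) followed for 15 minutes at room temperature (~20% conversion). Percent inhibition from ex340/em450 signal change, fitted by 4-parameter Hill equation.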

[8] = Confirmatory screen GU Rhodamine qHTS for Zika virus inhibitors qHTS (AID 1347157); also: potency is read from the fitted curve at half-maximal effect; nearly all actives have a fitted effect of over 70% in size
Outline: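 In dose–response format, inhibition of unlinked protease (25 nM) was measured with 1.5 microM bis-peptide Rhodamine110 substrate. Aprotinin served as the intraplate control.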

[9] = ZIKV-mCherry secondary qHTS for Zika virus inhibitors (AID 1347158); also: top concentration of the series differs between compounds
Outline: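 Read-out is percent infection: mCherry-positive Vero cells (nuclear-proximal intensity >450 RFU, 3 SD above negative controls) counted by high-content imaging of Hoechst-stained, PFA-fixed wells after 48-72 h with ZIKV-mCherry at MOI 1 and compound.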

[10] = Confirmatory screen NINDS Rhodamine qHTS for Zika virus inhibitors (AID 1347161); also: potency is read from the fitted curve at half-maximal effect; nearly all actives have a fitted effect of over 60% in size
Outline: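 Purified linked NS2B-NS3 protease (NS2B hydrophilic domain joined to NS3 protease by flexible linker), 25 nM in 10 mM Tris-HCl pH 8.0, 0.01% Tween 20. Compounds titrated, 15 min preincubation at room temperature; 1.5 microM Rhodamine110 substrate, FITC fluorescence change over 15 min.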

[11] = test system: Zika virus NS2B-NS3 protease (linked construct); assay: 384 well plate NINDS Rhodamine confirmatory qHTS for Zika virus inhibitors (AID 1347164);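 also: fluorescence from protease cleavage of Ac-LKRR-rhodamine 110 substrate; top concentration of the series differs between compounds; plate controls were no-inhibitor control for no effect and no-enzyme control for full effect; nearly all actives have a fitted effect of over 65% in size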
Outline: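 Fluorescence at 485/538 nm was measured 25 minutes after adding 10 microM Ac-LKRR-Rd substrate, in the dark at room temperature. The protease (5, 30 or 60 nM final) had been preincubated ~15 minutes with compound; aprotinin as control.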

[12] = Tertiary RLuc qRT-PCR qHTS assay for Zika virus inhibitors (AID 1347169); also: top concentration of the series differs between compounds; % is scaled to controls: 0 for no effect and ±100 for the full control effect; nearly all actives have a fitted effect of over 55% in size
Outline: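 Orthogonal cell-based readout: luminescence measured 1-1.5 hrs after adding live-cell Renilla substrate to Vero cells that had been infected with ZIKV-RLuc (MOI 1-2) post-compound, incubated 48-72 hrs at 37 degrees C.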

[13] = biological target: Rap guanine nucleotide exchange factor 3 (Homo sapiens) (UniProt O95398); assay: Confirmatory qHTS for antagonist of cAMP-regulated guanine nucleotide exchange factor 3 (EPAC1) (AID 1645880);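 also: plate controls were DMSO only for no effect and full effect of the ATA control for full effect; nearly all actives have a fitted effect of over 55% in size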
Chain of Rap guanine nucleotide exchange factor 3 (Homo sapiens) (O95398 whole entry, looked up): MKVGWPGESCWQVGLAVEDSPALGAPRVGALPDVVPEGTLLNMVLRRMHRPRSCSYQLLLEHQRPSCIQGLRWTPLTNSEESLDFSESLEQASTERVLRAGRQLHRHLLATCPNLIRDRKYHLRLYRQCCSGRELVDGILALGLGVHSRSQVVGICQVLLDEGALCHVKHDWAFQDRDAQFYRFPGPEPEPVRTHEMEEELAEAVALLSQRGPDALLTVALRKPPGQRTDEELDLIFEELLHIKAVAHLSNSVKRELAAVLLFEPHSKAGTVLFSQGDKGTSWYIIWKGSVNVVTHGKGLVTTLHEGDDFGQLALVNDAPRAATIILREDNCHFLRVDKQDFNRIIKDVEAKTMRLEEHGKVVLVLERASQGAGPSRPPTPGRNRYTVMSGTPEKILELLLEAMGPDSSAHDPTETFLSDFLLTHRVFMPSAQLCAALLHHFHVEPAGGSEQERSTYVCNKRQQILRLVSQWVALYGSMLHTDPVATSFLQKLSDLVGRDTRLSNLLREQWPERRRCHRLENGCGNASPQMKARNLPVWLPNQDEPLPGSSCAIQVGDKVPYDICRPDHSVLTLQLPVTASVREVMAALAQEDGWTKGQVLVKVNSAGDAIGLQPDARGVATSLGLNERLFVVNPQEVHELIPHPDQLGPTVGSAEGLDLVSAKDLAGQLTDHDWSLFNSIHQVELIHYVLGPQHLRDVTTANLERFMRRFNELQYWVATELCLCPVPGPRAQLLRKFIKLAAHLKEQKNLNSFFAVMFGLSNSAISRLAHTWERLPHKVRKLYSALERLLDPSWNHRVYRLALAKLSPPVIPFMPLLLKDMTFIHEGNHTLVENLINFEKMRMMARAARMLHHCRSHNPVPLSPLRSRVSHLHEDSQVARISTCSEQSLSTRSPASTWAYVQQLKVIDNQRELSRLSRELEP
Outline: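 Released BODIPY-GDP fluoresces less than Rap1-bound BODIPY-GDP; the signal is followed at 480/540 nm at 5-min intervals over 30 min, after 5 min at room temperature. Reactions contain 100 nM EPAC1, 250 nM RAP1B-BODIPY-GDP and 50 uM GDP; results are normalized to ATA and DMSO.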

[14] = biological target: Rap guanine nucleotide exchange factor 4 (Homo sapiens) (UniProt Q8WZA2); assay: Confirmatory qHTS for antagonist of cAMP-regulated guanine nucleotide exchange factor 4 (EPAC2) (AID 1645885); also: % is scaled to controls: 0 for no effect and ±100 for the full control effect; nearly all actives have a fitted effect of over 25% in size
Chain of Rap guanine nucleotide exchange factor 4 (Homo sapiens) (Q8WZA2 whole entry, looked up): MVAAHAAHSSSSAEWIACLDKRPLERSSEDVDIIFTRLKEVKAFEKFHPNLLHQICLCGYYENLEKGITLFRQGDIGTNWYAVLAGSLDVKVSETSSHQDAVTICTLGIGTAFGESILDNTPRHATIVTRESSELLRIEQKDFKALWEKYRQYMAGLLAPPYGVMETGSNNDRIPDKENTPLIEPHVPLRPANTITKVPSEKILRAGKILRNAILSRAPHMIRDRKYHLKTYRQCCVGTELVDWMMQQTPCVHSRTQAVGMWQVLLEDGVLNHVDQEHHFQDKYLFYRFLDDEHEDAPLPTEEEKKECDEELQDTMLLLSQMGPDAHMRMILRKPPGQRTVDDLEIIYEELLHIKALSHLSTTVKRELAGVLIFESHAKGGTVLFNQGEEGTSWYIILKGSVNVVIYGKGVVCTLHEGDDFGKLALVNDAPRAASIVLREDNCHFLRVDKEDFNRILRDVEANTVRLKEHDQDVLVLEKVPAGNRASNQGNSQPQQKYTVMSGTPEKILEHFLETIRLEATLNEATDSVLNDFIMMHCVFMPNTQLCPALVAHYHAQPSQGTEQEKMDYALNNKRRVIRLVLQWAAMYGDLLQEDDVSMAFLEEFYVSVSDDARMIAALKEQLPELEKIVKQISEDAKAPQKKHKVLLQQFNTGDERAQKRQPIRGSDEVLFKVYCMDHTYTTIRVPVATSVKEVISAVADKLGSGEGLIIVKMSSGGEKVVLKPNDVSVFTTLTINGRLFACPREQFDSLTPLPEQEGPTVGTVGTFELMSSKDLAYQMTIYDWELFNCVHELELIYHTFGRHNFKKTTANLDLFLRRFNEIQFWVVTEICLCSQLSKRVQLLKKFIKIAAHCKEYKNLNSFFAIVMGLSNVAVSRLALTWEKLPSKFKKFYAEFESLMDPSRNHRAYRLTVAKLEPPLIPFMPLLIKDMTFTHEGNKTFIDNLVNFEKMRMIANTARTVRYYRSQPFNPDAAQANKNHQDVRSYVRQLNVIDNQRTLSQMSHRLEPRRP

[15] = biological target: Rap guanine nucleotide exchange factor 3 (Homo sapiens) (UniProt O95398); assay: Counterscreen qHTS for antagonist of cAMP-regulated guanine nucleotide exchange factor 3 (EPAC1) (AID 1645888); also: % of control where 0% means no effect
Outline: (§1)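 Rap1B-BODIPY-GDP 250 nM + GDP 50 uM; cpds 7-pt, final 9.74 nM–152 uM (activator mode) or from 7.32 nM upwards (inhibitor mode); RT; FI 480/540 nm at 5 and 30 min, then ± cAMP, reread.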

[16] = biological target: Rap guanine nucleotide exchange factor 3 (Homo sapiens) (UniProt O95398); assay: Counterscreen qHTS for agonist of cAMP-regulated guanine nucleotide exchange factor 3 (EPAC1) (AID 1645889); also: potency is read from the fitted curve at half-maximal effect; nearly all actives have a fitted effect of over 40% in size
Outline: as §1

[17] = Confirmation and Secondary Assay for Modulators of Hemoglobin Beta Chain Splicing at IVS2 654 locus (AID 910);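 also: HeLa cells stably carrying EGFP split by mutant beta-globin IVS2-654 intron; % of control where 0% means no effect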
Outline: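 Readout: per-well total peak green fluorescence (488 nm ex, 500–520 nm em) from objects 5–250 µm, reflecting correct splicing of an EGFP-654 reporter. Compounds were applied for 2 days at 37 °C to overnight-plated HeLa EGFP-654 cells; controls were DMSO and 500 nM IVS2-654 PNA.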

[18] = Confirmation and Secondary Assay for Modulators of Hemoglobin Beta Chain Splicing at IVS2 705 locus (AID 930);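 also: HeLa cells stably expressing the EGFP-705 splicing reporter; GFP fluorescence per well restored by corrected splicing of the IVS2-705 intron in EGFP; % of control where 0% means no effect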
Outline: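 Read-out: total peak GFP fluorescence per well (488 nm excitation, 500-520 nm emission) by laser-scanning cytometry. Cells: HeLa EGFP-705 splicing reporter, 2 days compound exposure in Optimem/2% FCS.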

[19] = qHTS Assay for Lipid Storage Modulators (AID 1519; calls by dose curve; as to activity change, negative = inhibition: % is scaled to controls: 0 for no effect and ±100 for the full control effect); conditions: Drosophila S3 cells, BODIPY lipid droplet/cell ratio, laser cytometry, cells loaded with oleic acid; for activity change, negative = inhibition: at 57.5 µM (top of the series)
Outline: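 Cells seeded at 5,000 per well were treated with compounds over a concentration series and loaded with oleic acid (400 uM, as added). Lipid droplet fluorescence (488 nm excitation, 500-530 nm channel) was read by laser-scanning cytometry and normalized to 20 uM Triacsin C.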

[20] = test system: Zika virus NS2B-NS3 protease (linked); assay: 384 well plate NINDS AMC confirmatory qHTS for Zika virus inhibitors (AID 1347163); also: potency is read from the fitted curve at half-maximal effect; nearly all actives have a fitted effect of over 50% in size
Outline: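 Enzyme (5, 30 or 60 nM final) first met test compounds for ~15 min. The AMC-tagged peptide Ac-VKTGKR-AMC followed at 30 microM. Fluorescence was then recorded at 25 min and scaled against no-enzyme and no-inhibitor wells.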

[21] = biological target: Cytochrome P450 2D6 (Homo sapiens) (UniProt P10635); assay: Cytochrome P450 family 2 subfamily D member 6 (CYP2D6) small molecule antagonists: luciferase biochemical (cell-free) qHTS assay (AID 1645840; active = well fitted curve in the direction sought with a large enough effect in the repeat runs; an effect the other way counts as inactive or inconclusive; also: potency is read from the fitted curve at half-maximal effect; nearly all actives have a fitted effect of over 55% in size)
Chain of Cytochrome P450 2D6 (Homo sapiens) (P10635 whole entry, looked up): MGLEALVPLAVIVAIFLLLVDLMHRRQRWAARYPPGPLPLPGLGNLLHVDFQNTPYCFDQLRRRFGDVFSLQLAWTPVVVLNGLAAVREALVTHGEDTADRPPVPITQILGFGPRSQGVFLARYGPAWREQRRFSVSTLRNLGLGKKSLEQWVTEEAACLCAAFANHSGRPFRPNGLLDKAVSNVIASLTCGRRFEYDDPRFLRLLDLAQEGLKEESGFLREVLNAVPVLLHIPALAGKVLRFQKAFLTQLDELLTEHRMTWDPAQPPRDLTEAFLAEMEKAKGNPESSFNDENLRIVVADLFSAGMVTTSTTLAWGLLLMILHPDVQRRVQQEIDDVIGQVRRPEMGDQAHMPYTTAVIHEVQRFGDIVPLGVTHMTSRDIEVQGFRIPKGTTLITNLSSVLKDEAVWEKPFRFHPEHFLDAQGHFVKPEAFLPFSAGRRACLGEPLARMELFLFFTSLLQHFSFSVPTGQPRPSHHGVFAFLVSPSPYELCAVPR
Outline: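 P450-Glo CYP2D6 system: proluciferin substrate converted by enzyme to luciferin, read by luminescence proportional to activity. Enzyme-substrate mix with compound 10 min at room temperature, then NADPH regeneration 1 h before detection reagent.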

[22] = biological target: Cytochrome P450 2C9 (Homo sapiens) (UniProt P11712); assay: Cytochrome P450 family 2 subfamily C member 9 (CYP2C9) small molecule antagonists: luciferase biochemical (cell-free) qHTS assay (AID 1645842; active = well fitted curve in the direction sought with a large enough effect in the repeat runs; an effect the other way counts as inactive or inconclusive; also: potency is read from the fitted curve at half-maximal effect; nearly all actives have a fitted effect of over 55% in size)
Chain of Cytochrome P450 2C9 (Homo sapiens) (P11712 whole entry, looked up): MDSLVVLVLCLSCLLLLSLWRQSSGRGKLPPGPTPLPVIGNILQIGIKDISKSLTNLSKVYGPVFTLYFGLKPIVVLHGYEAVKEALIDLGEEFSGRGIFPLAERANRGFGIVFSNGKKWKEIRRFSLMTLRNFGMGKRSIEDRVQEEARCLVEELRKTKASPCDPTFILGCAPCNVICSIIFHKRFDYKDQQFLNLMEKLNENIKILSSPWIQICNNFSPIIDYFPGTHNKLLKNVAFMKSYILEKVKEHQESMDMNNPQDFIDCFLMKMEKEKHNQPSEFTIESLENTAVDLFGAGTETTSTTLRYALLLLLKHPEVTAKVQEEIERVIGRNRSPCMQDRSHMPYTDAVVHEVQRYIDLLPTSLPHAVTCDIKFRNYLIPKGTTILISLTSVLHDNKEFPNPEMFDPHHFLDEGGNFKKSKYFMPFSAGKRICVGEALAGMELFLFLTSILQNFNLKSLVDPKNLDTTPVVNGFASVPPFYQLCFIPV
Outline: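 P450-Glo CYP2C9 system: proluciferin substrate with enzyme in mix containing 0.4% BSA, 10 min at room temperature, then NADPH regeneration solution added and incubated 1 h at 37C. Detection reagent stopped reaction; luminescence read after 20 min as RLU.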

[23] = measured here: cell count channel max response
[24] = measured here: lipid channel max response

O=C1c2ccccc2C(Cc2ccncc2)(Cc2ccncc2)c2ccccc21
inactive: Potency [1] > 46 µM | Potency [2] | Potency [4] | Potency [5] | Potency [6] | Potency [7]
active: Potency [3] 0.501 µM

O=C1c2ccccc2C(Cc2ccnc(F)c2)(Cc2ccnc(F)c2)c2ccccc21
inactive: Potency [4] | Potency [7]
active: Potency [3] 15.8 µM

O=C(O)c1ccccc1-c1c2cc(I)c(=O)c(I)c-2oc2c(I)c(O)c(I)cc12
active: Potency [8] 14.1 µM | Potency [10] 3.16 µM | Potency [16] 7.08 µM
inactive: Potency [9] | Potency [11] | Potency [12] | Potency [13] | activity change, negative = inhibition [14] 12.6% [at 12.7 µM] | activity change, negative = inhibition [15] 212% [at 30.8 µM]

O=c1c(O)cc(C2Oc3cc(O)cc(O)c3CC2O)cc2c(C3Oc4cc(O)cc(O)c4CC3O)cc(O)c(O)c12 (configuration not stated)
inactive: Potency [4] | outcome [17] | outcome [18] | activity change, negative = inhibition [19] 11.1% | Potency [9] | Potency [11]
13.9%: max response [19, 23]
27.3%: max response [19, 24]
active: Potency [3] 15.8 µM | Potency [5] 35.5 µM | Potency [8] 12.6 µM | Potency [10] 20 µM | Potency [20] 7.94 µM

Cc1cccc(CCN2CCC(C(=O)c3ccc(NS(C)(=O)=O)cc3)CC2)n1
inactive: Potency [5] | Potency [6] | Potency [7]

O=C1c2ccc(O)c(O)c2C(=O)c2c(O)ccc(O)c21
inactive: outcome [17] | outcome [18] | activity change, negative = inhibition [19] 6.47% | Potency [9] | Potency [11]
active: Potency [5] 79.4 µM | Potency [8] 12.6 µM | Potency [10] 5.62 µM | Potency [20] 31.6 µM | Potency [21] 21.3 µM | Potency [22] 19 µM
-3.59%: max response [19, 24]
-10.7%: max response [19, 23]

CCN(Cc1cccc(S(=O)(=O)O)c1)c1ccc(C(=C2C=CC(=[N+](CC)Cc3cccc(S(=O)(=O)O)c3)C=C2)c2ccc(O)cc2S(=O)(=O)O)cc1
inactive: Potency [9]
active: Potency [8] 4.47 µM | Potency [10] 3.55 µM | Potency [20] 63.1 µM
